Counter-ions that a name gives are not always drawn.
Legend:
Conditions in all cases: incubation time: 27 h, anaerobic, 37 °C;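 for the amine columns active = adjusted P below 0.05 in both replicates with a change the same way and a mean fold change under 0.8 or over 1.25; inactive = the rest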
[1] = tested on: Clostridium sporogenes DSM 1664; assay: growth (OD595) fold change vs plate DMSO controls (fold change (ratio)); higher = more growth
In short: (§1)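 The measure reported is growth, taken as fold change against the median of DMSO controls on the same plate. Anaerobic mGAM cultures in 96-well plates (27 h, 37 °C) were read at 595 nm, blank-subtracted, corrected for compound background using 20 µM compound solutions in water, and multiplied by a calibration factor of 5 to give OD. Any fold change above 1.5 became NA, and 2 biological replicates were averaged.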

[2] = tested on: Escherichia coli IAI1; assay: as above
In short: as §1

[3] = tested on: Klebsiella aerogenes DSM 30053; assay: as above
In short: as §1

[4] = tested on: Ruminococcus gnavus DSM 108212; assay: as above
In short: as §1

[5] = tested on: Klebsiella aerogenes DSM 30053; assay: fold change of Histamine concentration vs plate DMSO controls (fold change (ratio)); higher = more amine produced, active = hit call of the paper (significant change in both replicates, either direction)
In short: (§2)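 Extracts of whole anaerobic mGAM cultures were analysed for amines by LC–triple-quadrupole MS with dynamic MRM and external calibration curves, with drift corrected within batch. Four gut strains were grown at 37 °C for 27 h in 80 µL wells with compounds at 20 µM final, sweeteners at 50 µM final. Each value expresses fold change over plate DMSO controls. The average of 2 biological replicates is shown.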

[6] = tested on: Clostridium sporogenes DSM 1664; assay: fold change of Tryptamine concentration vs plate DMSO controls (fold change (ratio)); higher = more amine produced, active = hit call of the paper (significant change in both replicates, either direction)
In short: as §2

[7] = tested on: Ruminococcus gnavus DSM 108212; assay: as above
In short: as §2

[8] = tested on: Escherichia coli IAI1; assay: fold change of Putrescine concentration vs plate DMSO controls (fold change (ratio)); higher = more amine produced, active = hit call of the paper (significant change in both replicates, either direction)
In short: as §2

[9] = tested on: Klebsiella aerogenes DSM 30053; assay: as above
In short: as §2

[10] = tested on: Escherichia coli IAI1; assay: fold change of Cadaverine concentration vs plate DMSO controls (fold change (ratio)); higher = more amine produced, active = hit call of the paper (significant change in both replicates, either direction)
In short: as §2

[11] = tested on: Klebsiella aerogenes DSM 30053; assay: as above
In short: as §2

[12] = tested on: Ruminococcus gnavus DSM 108212; assay: fold change of 2-Phenylethylamine concentration vs plate DMSO controls (fold change (ratio)); higher = more amine produced, active = hit call of the paper (significant change in both replicates, either direction)
In short: as §2

| Compound | growth [1] | growth [2] | growth [3] | growth [4] | fold change of Histamine concentration [5] | fold change of Tryptamine concentration [6] | fold change of Tryptamine concentration [7] | fold change of Putrescine concentration [8] | fold change of Putrescine concentration [9] | fold change of Cadaverine concentration [10] | fold change of Cadaverine concentration [11] | fold change of 2-Phenylethylamine concentration [12] |
| --- | --- | --- | --- | --- | --- | --- | --- | --- | --- | --- | --- | --- |
| CCCCNC(=N)NC(=N)N [Buformin] (20 µM) | 1.02 | 0.988 | 0.986 | 1 | 1.03 (inactive) | 1.05 (inactive) | 0.934 (inactive) | 1.01 (inactive) | 1.01 (inactive) | 1.03 (inactive) | 1 (inactive) | 0.915 (inactive) |
| NCCCC[C@H](N[C@@H](CCc1ccccc1)C(=O)O)C(=O)N1CCC[C@H]1C(=O)O [Lisinopril] (20 µM) | 1.04 | 1.03 | 1.14 | 0.922 | 0.911 (inactive) | 0.958 (inactive) | 0.981 (inactive) | 0.998 (inactive) | 0.988 (inactive) | 1.04 (inactive) | 1.02 (inactive) | 0.943 (inactive) |
| Nc1c(Br)cc(Br)cc1CN[C@H]1CC[C@H](O)CC1 [Ambroxol hydrochloride] (20 µM) | 0.943 | 1.07 | 0.958 | 0.75 | 1.03 (inactive) | 1.04 (inactive) | 1 (inactive) | 1.05 (inactive) | 1 (inactive) | 1.01 (inactive) | 0.991 (inactive) | 0.985 (inactive) |
| C[C@@H](O)[C@H]1C(=O)N2C(C(=O)O)=C(SCCNC=N)C[C@H]12 [Imipenem] (20 µM) | 0.318 | 1.08 | 0.85 | 0.0868 | 0.772 (inactive) | 0.0417 (active) | 0.0408 (active) | 0.971 (inactive) | 1.03 (inactive) | 1.65 (active) | 1 (inactive) | 0.0463 (active) |
| O=C(O)c1ccccc1Nc1cccc(C(F)(F)F)c1 [Flufenamic acid] (20 µM) | 1.16 | 0.983 | 1.07 | 0.538 | 0.993 (inactive) | 0.918 (inactive) | 0.989 (inactive) | 1.03 (inactive) | 1.02 (inactive) | 1.03 (inactive) | 1.02 (inactive) | 0.981 (inactive) |
| CC1=C(C(=O)O)N2C(=O)[C@@H](NC(=O)[C@H](N)c3ccccc3)[C@H]2SC1 [Cephalexin monohydrate] (20 µM) | 0.958 | 0.985 | 0.98 | 0.987 | 1.03 (inactive) | 1.17 (inactive) | 1.1 (inactive) | 0.911 (inactive) | 0.934 (inactive) | 0.879 (inactive) | 1.01 (inactive) | 1.15 (inactive) |
| CO/N=C1\CN(c2nc3c(cc2F)c(=O)c(C(=O)O)cn3C2CC2)CC1CN (configuration not stated) [Gemifloxacin mesylate] (20 µM) | 0.00381 | 0.0388 | 0.126 | 0.376 | 0.0873 (active) | 0.0398 (active) | 0.148 (active) | 0.735 (inactive) | 0.66 (inactive) | 0.223 (active) | 0.992 (inactive) | 0.159 (active) |
| CN1CCCC(n2nc(Cc3ccc(Cl)cc3)c3ccccc3c2=O)CC1 (configuration not stated) [Azelastine hydrochloride] (20 µM) | 1.05 | 1.05 | 0.95 | 0.57 | 1.13 (inactive) | 0.963 (inactive) | 0.943 (inactive) | 1.03 (inactive) | 1.03 (inactive) | 1.01 (inactive) | 0.976 (inactive) | 0.937 (inactive) |
| CC(C)OC(=O)CCC/C=C\C[C@@H]1[C@@H](CC[C@@H](O)CCc2ccccc2)[C@H](O)C[C@@H]1O [Latanoprost] (20 µM) | 0.975 | 1 | 0.984 | 1.44 | 1.11 (inactive) | 0.828 (inactive) | 0.542 (active) | 0.928 (inactive) | 1.04 (inactive) | 0.939 (inactive) | 1 (inactive) | 0.649 (inactive) |
| CC(C)(C)NC[C@@H](O)COc1cccc2c1CCCC2=O [(+) Levobunolol hydrochloride] (20 µM) | 1.08 | 0.974 | 1.11 | 0.903 | 0.936 (inactive) | 1.05 (inactive) | 1.04 (inactive) | 1.04 (inactive) | 0.985 (inactive) | 0.994 (inactive) | 0.999 (inactive) | 1.02 (inactive) |
| Cn1cc([S+](C)[O-])c(=O)c2ccc(F)cc21 (configuration not stated) [Flosequinan] (20 µM) | 0.995 | 1 | 1.01 | 1.06 | 1.03 (inactive) | 0.946 (inactive) | 0.958 (inactive) | 0.994 (inactive) | 1.02 (inactive) | 1.04 (inactive) | 0.999 (inactive) | 0.938 (inactive) |
| CC1(C)S[C@@H]2[C@H](NC(=O)[C@H](N)c3ccccc3)C(=O)N2[C@H]1C(=O)O [Ampicillin trihydrate] (20 µM) | 0 | 0.431 | 0.91 | 0 | 0.914 (inactive) | 0.01 (active) | 0.0662 (active) | 2.31 (active) | 1.03 (inactive) | 2.29 (active) | 1.06 (inactive) | 0.0431 (active) |
| CCCCNc1cc(C(=O)O)cc(S(N)(=O)=O)c1Oc1ccccc1 [Bumetanide] (20 µM) | 1.19 | 1.01 | 1 | 0.971 | 0.994 (inactive) | 1.03 (inactive) | 1.05 (inactive) | 1.04 (inactive) | 1.02 (inactive) | 1.03 (inactive) | 1 (inactive) | 1.07 (inactive) |
| c1ccc2c(c1)-c1cccc3c1c-2cc1ccccc13 [Benzo[b]fluoranthene] (20 µM) | 1.08 | 0.997 | 1.04 | 1 | 0.993 (inactive) | 1.03 (inactive) | 1.02 (inactive) | 1 (inactive) | 1.02 (inactive) | 1.03 (inactive) | 1.01 (inactive) | 1.04 (inactive) |
| CC/C(=C(/CC)c1ccc(O)cc1)c1ccc(O)cc1 [Diethylstilbestrol] (20 µM) | 0.583 | 0.984 | 1 | 0.991 | 1.03 (inactive) | 0.432 (active) | 0.88 (inactive) | 1 (inactive) | 1.01 (inactive) | 1.02 (inactive) | 0.993 (inactive) | 0.865 (inactive) |
| CC[C@H](C)C(=O)O[C@H]1CCC=C2C=C[C@H](C)[C@H](CC[C@@H]3C[C@@H](O)CC(=O)O3)[C@H]21 [Mevastatin] (20 µM) | 1.15 | 1 | 1.01 | 1.02 | 0.995 (inactive) | 0.988 (inactive) | 1.02 (inactive) | 0.998 (inactive) | 1 (inactive) | 1.07 (inactive) | 0.998 (inactive) | 1.04 (inactive) |
| O=C(O)c1cccnc1Nc1cccc(C(F)(F)F)c1 [Niflumic acid] (20 µM) | 0.913 | 1.08 | 0.996 | 1.32 | 1.05 (inactive) | 1.04 (inactive) | 1.02 (inactive) | 1.08 (inactive) | 1.01 (inactive) | 0.996 (inactive) | 0.993 (inactive) | 0.988 (inactive) |
| CC(C)NCC(O)c1ccc(O)c(O)c1 (single isomer, unassigned; (+)) [(+) Isoproterenol-(+)-bitartrate salt] (20 µM) | 1.02 | 1.06 | 0.995 | 1.06 | 1.03 (inactive) | 1.01 (inactive) | 0.989 (inactive) | 0.979 (inactive) | 0.997 (inactive) | 0.976 (inactive) | 0.974 (inactive) | 0.984 (inactive) |
| C#CCN[C@@H]1CCc2ccccc21 [Rasagiline] (20 µM) | 0.963 | 0.959 | 0.993 | 0.87 | 1.02 (inactive) | 1.03 (inactive) | 1.02 (inactive) | 0.965 (inactive) | 0.981 (inactive) | 1.02 (inactive) | 0.974 (inactive) | 1.03 (inactive) |
| CN(C)CCC(c1ccccc1)c1ccccn1 (configuration not stated) [Pheniramine maleate] (20 µM) | 1.03 | 0.982 | 0.985 | 0.784 | 1.02 (inactive) | 0.954 (inactive) | 0.877 (inactive) | 0.896 (inactive) | 1.01 (inactive) | 1.27 (active) | 0.986 (inactive) | 0.798 (inactive) |
| Cc1cccc(CN2CCN(C(c3ccccc3)c3ccc(Cl)cc3)CC2)c1 (configuration not stated) [Meclozine dihydrochloride] (20 µM) | 0.897 | 0.963 | 1.01 | 0.705 | 0.964 (inactive) | 1.04 (inactive) | 0.826 (inactive) | 1 (inactive) | 0.989 (inactive) | 0.971 (inactive) | 1.01 (inactive) | 0.93 (inactive) |

Reference: the supplement of paper PMC12494721
